Screening data as filed in PubChem BioAssay.
SMN2 splice enh = increases expression of the SMN2 splice variant. HEK293 SMN2-luciferase splicing reporter, luminescence, 30-36 h. Potency, µM (titrated, usually from 46.1 µM), actives largely listed as activators. 210,000 compounds, 2.8% hits. AID 1458; note: nearly all actives have a fitted effect of over 55% in size
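HEK293 cells carry an SMN2 minigene-luciferase reporter in which exon 7 inclusion puts luciferase in frame. Cells were seeded at 2000 cells/well, attached for 10-12 hours, then exposed to compounds for 30-36 hours at 37C before ONE-Glo luminescence.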
ELG1 repair inh = inhibitors of ELG1-dependent DNA repair in HEK293T cells. Potency, µM (top dose mostly 46.1 µM), actives largely listed as inhibitors. 330,000 compounds, 2.3% hits. AID 504467. HEK293T ELG1-luciferase reporter, luminescence, 16 h; DNA damage induced by 5-fluorouridine; note: nearly all actives have a fitted effect of over 55% in size
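DMSO vehicle served as the neutral condition. Each well held 2,000 cells given 5-fluorouridine plus compound; after 16 hr at 37 °C/5% CO2, ONE-Glo was added and luciferase measured 30 min later.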
ELG1 genotoxic = genotoxicity induction in ELG1-luciferase HEK293T cells; HEK293T ELG1-luciferase reporter, luminescence, 16 h; Potency, µM (doses to about 46 µM), actives largely listed as activators; 330,000 compounds, 1.3% hits; AID 504466; note: nearly all actives have a fitted effect of over 60% in size
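DMSO vehicle served as control against compound-treated ELG1-luciferase HEK293T cells; exposure lasted 16 hr at 37 °C and 5% CO2, followed by ONE-Glo luminescence detection after 30 min.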
NPC1 prom act = activators of NPC1 promoter; Huh7 NPC1 promoter luciferase reporter, 24 h; 320,000 compounds, 2.4% hits; Potency, µM (doses to about 9.22 µM), most hits filed as activators; note: nearly all actives have a fitted effect of over 60% in size
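Huh7 reporter cells (NPC1 promoter driving luciferase) are dosed with compound for 24 h at 37 °C, 5% CO2; luciferase detection reagent is then added and luminescence measured after 10 min at ambient temperature.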
Rab9 promoter act = Rab9 promoter activation | Huh7 Rab9 promoter-luciferase reporter, luminescence, 24 h | 320,000 compounds, 2.8% hits | Potency, µM (series often up to 9.22 µM), actives largely listed as activators; note: nearly all actives have a fitted effect of over 60% in size
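Rab9 promoter-driven luciferase in stably transfected Huh7 cells; 1500 cells/well rested 2 h, exposed to compound in DMSO for 24 h at 37 °C, 5% CO2. Luminescence read 10 min after adding luciferase reagent at ambient temperature.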
FLuc modulator = firefly luciferase modulation, counter-screen for miR-21 project; purified FLuc, Km substrates, luminescence inhibition; 360,000 compounds, 6.9% hits; AID 588342; P08659; Potency, µM (top dose mostly 57.5 µM), actives largely listed as inhibitors; note: nearly all actives have a fitted effect of over 55% in size
Target sequence (P08659 whole entry, looked up): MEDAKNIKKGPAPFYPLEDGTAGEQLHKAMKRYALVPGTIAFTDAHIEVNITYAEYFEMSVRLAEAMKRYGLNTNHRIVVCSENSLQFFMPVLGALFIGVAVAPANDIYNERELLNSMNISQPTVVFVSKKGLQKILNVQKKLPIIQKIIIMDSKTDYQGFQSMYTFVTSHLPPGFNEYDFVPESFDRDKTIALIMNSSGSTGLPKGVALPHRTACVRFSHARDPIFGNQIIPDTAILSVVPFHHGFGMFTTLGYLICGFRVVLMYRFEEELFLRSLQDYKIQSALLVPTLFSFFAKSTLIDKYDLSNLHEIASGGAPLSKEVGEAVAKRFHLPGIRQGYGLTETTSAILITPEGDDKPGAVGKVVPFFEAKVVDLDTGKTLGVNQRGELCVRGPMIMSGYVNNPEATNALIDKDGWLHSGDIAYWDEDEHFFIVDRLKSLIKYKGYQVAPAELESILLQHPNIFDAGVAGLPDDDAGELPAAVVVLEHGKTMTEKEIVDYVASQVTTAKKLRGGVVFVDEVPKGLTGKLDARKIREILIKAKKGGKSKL
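Purified P. pyralis luciferase, 10 nM final, with Km-level 10 uM D-luciferin and 10 uM ATP in 50 mM Tris acetate pH 7.5, 10 mM Mg acetate, 0.01% Tween-20, 0.05% BSA; 6-point qHTS titration about 60 µM downward; luminescence read.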
Large screens that a line does not name were inactive. An excerpt weighted towards active compounds, which were near 9.2% of everything screened. Calls come from the whole dose curve; as a rule, active = well fitted curve in the direction sought with a large enough effect; inconclusive = small, poorly fitted or top-dose-only effect, or another doubt; inactive = no such curve, though single readings can be large; an effect the other way counts as inactive or inconclusive.

COc1cccc(-n2nnc(-c3nc(-c4ccccc4F)no3)c2C)c1	FLuc modulator 2.39µM (no result: SMN2 splice enh, ELG1 repair inh, ELG1 genotoxic, NPC1 prom act, Rab9 promoter act)
Cc1ccc(O)c(-c2cc3ccccc3[nH]2)c1	ELG1 repair inh inconclusive, FLuc modulator 27µM
COc1ccccc1NC(=O)c1cc2cc(Br)ccc2oc1=N	FLuc modulator 4.78µM (no result: SMN2 splice enh)
COc1ccc(C)cc1S(=O)(=O)N1CCCC(C(=O)N2CCN(c3ccccc3)CC2)C1 (stereo not given)	ELG1 repair inh inconclusive (no result: SMN2 splice enh)
CC(=O)Nc1ccc(C)cc1	none
CCOc1ccc(NC(=O)Nc2cccs2)cc1	SMN2 splice enh 11.2µM, ELG1 repair inh inconclusive, ELG1 genotoxic 4.61µM, NPC1 prom act 0.891µM, Rab9 promoter act 1.41µM, FLuc modulator 1.51µM
Nc1ccc2nc(-c3ccc(O)cc3)sc2c1	SMN2 splice enh 1.41µM, FLuc modulator 0.301µM (no result: ELG1 repair inh, ELG1 genotoxic, NPC1 prom act, Rab9 promoter act)
CCCNC(=O)c1oc2ccc3c(c2c1C)C(=O)CC(C)(C)O3	SMN2 splice enh 12.6µM, ELG1 repair inh inconclusive, ELG1 genotoxic inconclusive, NPC1 prom act 1.78µM, Rab9 promoter act 1.78µM, FLuc modulator 2.39µM
CCc1ccc(-c2cc3c(N4CCN(c5ccccc5)CC4)nccn3n2)cc1	SMN2 splice enh 14µM, FLuc modulator 19µM (no result: ELG1 repair inh, ELG1 genotoxic, NPC1 prom act, Rab9 promoter act)
N/C(=N\OC(=O)c1cccc(Cn2cc(C(F)(F)F)ccc2=O)c1)c1ccc(Cl)cc1	FLuc modulator 15.1µM (no result: SMN2 splice enh)
O=C(O)c1cccc(Nc2ncnc3ccccc23)c1	FLuc modulator 19µM
Cc1ccc(/C=C/C(=O)CCC(=O)O)cc1	ELG1 repair inh inconclusive, Rab9 promoter act inconclusive, FLuc modulator 6.75µM (no result: SMN2 splice enh)
Cc1sc2nc(SCC(N)=O)n(-c3ccccc3)c(=O)c2c1C	none
CCOc1ncccc1C(=O)NNC(=O)c1ccccc1-n1cccc1	none (no result: SMN2 splice enh)
CCCNc1ccc(S(=O)(=O)N(C(C)C)C(C)C)cn1	none
O=C(CNc1ccc2c(c1)OCO2)N/N=C\c1ccccc1Cl	FLuc modulator inconclusive
Cc1ccc(C(=O)CN2C(=O)NC3(CCCCCC3)C2=O)c(C)c1	ELG1 repair inh inconclusive, ELG1 genotoxic 16.4µM, NPC1 prom act 3.98µM, Rab9 promoter act inconclusive, FLuc modulator inconclusive (no result: SMN2 splice enh)
Cc1ccccc1SCC(=O)NNC(=O)c1ccccc1O	ELG1 genotoxic inconclusive, FLuc modulator 24µM (no result: SMN2 splice enh)
Nc1c(C(=O)Nc2cccc(F)c2)c2ccccn2c1C(=O)c1ccccc1	none (no result: ELG1 repair inh, ELG1 genotoxic, NPC1 prom act, Rab9 promoter act)
CC(=O)N1CCOc2cc(S(=O)(=O)NCc3ccc(C)cc3)c(C)cc21	none (no result: SMN2 splice enh, ELG1 repair inh, ELG1 genotoxic, NPC1 prom act, Rab9 promoter act)
N[C@@](CCc1ccccc1)(C(=O)O)c1ccccc1	none (no result: ELG1 repair inh, ELG1 genotoxic, NPC1 prom act, Rab9 promoter act, FLuc modulator)
Cc1cccc(N2CCN(C(=O)Cc3ccc(-n4c(=O)[nH]c5ccsc5c4=O)cc3)CC2)c1C	ELG1 repair inh 18µM
COc1cc(Cl)c(C)cc1NC(=O)c1ccc2c(Cl)c3c(nc2c1)CCC3	SMN2 splice enh inconclusive (no result: ELG1 repair inh, ELG1 genotoxic, NPC1 prom act, Rab9 promoter act)
CCOc1ccc(NC(=S)N2CCCC2)cc1	none (no result: SMN2 splice enh)
c1cc(-c2nnc(-c3ccncc3)o2)ccn1	none
Cc1cc(C)c(C(=O)CN2C(=O)NC3(CCCCC3)C2=O)cc1C	ELG1 repair inh inconclusive, Rab9 promoter act inconclusive
COc1ccc(C(=O)NCCn2cc(SCC(=O)NCC3CCCO3)c3ccccc32)cc1OC (stereo not given)	ELG1 repair inh inconclusive (no result: SMN2 splice enh)
CN(C)S(=O)(=O)c1cccc(NC(=O)c2cccc(S(=O)(=O)N3CCc4ccccc43)c2)c1	ELG1 repair inh 16.4µM (no result: SMN2 splice enh, FLuc modulator)
C=CCNC(=O)c1ccc2nc(-c3ccccc3)c(-c3ccccc3)nc2c1	ELG1 repair inh inconclusive
